{
  "source": "the supplement of paper PMC12645437",
  "about": "“Orthogonal IMiD-Degron Pairs Induce Selective Protein Degradation in Cells” (ACS Chemical Biology, 2025)",
  "sequences": {"B1": {"name": "46F_47V_49E_50I_52G_53A_54T_55F_67L_, Q9UKT9 (peptide)", "chain": "FVCEICGATFTQKGNLLRHIKL"}, "B2": {"name": "46F_47G_49E_50I_52G_53A_54T_55F_67L_, Q9UKT9 (peptide)", "chain": "FGCEICGATFTQKGNLLRHIKL"}, "B3": {"name": "46F_47W_49E_50I_52G_53A_54T_55F_67L_, Q9UKT9 (peptide)", "chain": "FWCEICGATFTQKGNLLRHIKL"}, "B4": {"name": "46F_47F_49E_50I_52G_53H_54I_55F_67L_, Q9UKT9 (peptide)", "chain": "FFCEICGHIFTQKGNLLRHIKL"}, "B5": {"name": "46L_47V_49E_50I_52G_53F_54S_55C_67L_, Q9UKT9 (peptide)", "chain": "LVCEICGFSCTQKGNLLRHIKL"}, "B6": {"name": "46L_47W_49E_50I_52G_53F_54S_55C_67L_, Q9UKT9 (peptide)", "chain": "LWCEICGFSCTQKGNLLRHIKL"}, "B7": {"name": "46L_47Q_49E_50I_52G_53F_54S_55C_67L_, Q9UKT9 (peptide)", "chain": "LQCEICGFSCTQKGNLLRHIKL"}, "B8": {"name": "46L_47S_49E_50I_52G_53F_54S_55C_67L_, Q9UKT9 (peptide)", "chain": "LSCEICGFSCTQKGNLLRHIKL"}, "B9": {"name": "46L_47L_49E_50I_52G_53F_54S_55C_67L_, Q9UKT9 (peptide)", "chain": "LLCEICGFSCTQKGNLLRHIKL"}, "B10": {"name": "46L_47G_49E_50I_52G_53F_54S_55C_67L_, Q9UKT9 (peptide)", "chain": "LGCEICGFSCTQKGNLLRHIKL"}, "B11": {"name": "46L_47R_49E_50I_52G_53F_54S_55C_67L_, Q9UKT9 (peptide)", "chain": "LRCEICGFSCTQKGNLLRHIKL"}, "B12": {"name": "46L_47H_49E_50I_52G_53F_54S_55C_67L_, Q9UKT9 (peptide)", "chain": "LHCEICGFSCTQKGNLLRHIKL"}, "B13": {"name": "46L_47N_49E_50I_52G_53F_54S_55C_67L_, Q9UKT9 (peptide)", "chain": "LNCEICGFSCTQKGNLLRHIKL"}, "B14": {"name": "46L_47D_49E_50I_52G_53F_54S_55C_67L_, Q9UKT9 (peptide)", "chain": "LDCEICGFSCTQKGNLLRHIKL"}, "B15": {"name": "46L_47A_49E_50I_52G_53F_54S_55C_67L_, Q9UKT9 (peptide)", "chain": "LACEICGFSCTQKGNLLRHIKL"}, "B16": {"name": "46L_47E_49E_50I_52G_53F_54S_55C_67L_, Q9UKT9 (peptide)", "chain": "LECEICGFSCTQKGNLLRHIKL"}, "B17": {"name": "46F_47L_49D_50I_52G_53A_54C_55F_67L_, Q9UKT9 (peptide)", "chain": "FLCDICGACFTQKGNLLRHIKL"}, "B18": {"name": "46F_47T_49N_50Q_52G_53R_54M_55F_67L_, Q9UKT9 (peptide)", "chain": "FTCNQCGRMFTQKGNLLRHIKL"}},
  "molecular_target": "T1, CRBN, Q96SW2",
  "T1 chain": "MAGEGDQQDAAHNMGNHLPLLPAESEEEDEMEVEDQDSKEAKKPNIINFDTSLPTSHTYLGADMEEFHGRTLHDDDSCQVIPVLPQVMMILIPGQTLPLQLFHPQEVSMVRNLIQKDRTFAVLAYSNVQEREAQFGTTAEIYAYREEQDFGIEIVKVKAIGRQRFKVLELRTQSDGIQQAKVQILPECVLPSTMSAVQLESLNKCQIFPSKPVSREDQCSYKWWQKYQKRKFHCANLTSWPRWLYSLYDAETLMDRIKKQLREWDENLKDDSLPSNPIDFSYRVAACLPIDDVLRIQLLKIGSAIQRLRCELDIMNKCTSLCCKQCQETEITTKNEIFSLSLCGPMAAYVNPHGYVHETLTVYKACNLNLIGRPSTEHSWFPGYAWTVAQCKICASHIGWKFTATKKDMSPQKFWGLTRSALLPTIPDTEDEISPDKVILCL",
  "assay": "log2 fold change of degron read counts, EGFP-low vs EGFP+ sorted cells (limma voom), compound-induced degradation; higher = more compound-induced degradation of the degron-EGFP fusion; degrons are variants of IKZF1/3 zinc finger 2; compound dose not given here",
  "conditions": "Jurkat, 18 h",
  "key": {"[1]": {"conditions": "compound: compound 19 (5-tert-butyl-thalidomide)"}, "[2]": {"conditions": "compound: compound 22 (5-morpholino-thalidomide)"}, "[3]": {"conditions": "compound: compound 33 (diphenyl IMiD analogue)"}},
  "note": "Over roughly 8,300 sequences, “log2 fold change of degron read counts, EGFP-low vs EGFP+ sorted cells (limma voom), compound-induced degradation” has its median near -1.1; the highest 2% begin near 3.2. Only a selection was taken, and the highest values are over-represented in it overall.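 Further: pooled lentiviral library of zinc finger degron-EGFP fusions in mCherry-positive Jurkat cells, FACS-sorted after compound exposure, with degron abundance counted by next-generation sequencing.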",
  "data": [
    {"sequence": "B1", "values": [
      {"measurement": "log2 fold change of degron read counts", "setting": "[1]", "value": 0.63},
      {"measurement": "log2 fold change of degron read counts", "setting": "[2]", "value": 1.64},
      {"measurement": "log2 fold change of degron read counts", "setting": "[3]", "value": 1.82},
      {"measurement": "log2 fold change of degron read counts", "setting": "compound: thalidomide", "value": 2.54}
    ]},
    {"sequence": "B2", "values": [
      {"measurement": "log2 fold change of degron read counts", "setting": "[1]", "value": 3.22},
      {"measurement": "log2 fold change of degron read counts", "setting": "[2]", "value": 2.59},
      {"measurement": "log2 fold change of degron read counts", "setting": "[3]", "value": 1.76},
      {"measurement": "log2 fold change of degron read counts", "setting": "compound: thalidomide", "value": 1.11}
    ]},
    {"sequence": "B3", "values": [
      {"measurement": "log2 fold change of degron read counts", "setting": "[1]", "value": 3.05},
      {"measurement": "log2 fold change of degron read counts", "setting": "[2]", "value": 3.73},
      {"measurement": "log2 fold change of degron read counts", "setting": "[3]", "value": 1.97},
      {"measurement": "log2 fold change of degron read counts", "setting": "compound: thalidomide", "value": 0.793}
    ]},
    {"sequence": "B4", "values": [
      {"measurement": "log2 fold change of degron read counts", "setting": "[1]", "value": -0.448},
      {"measurement": "log2 fold change of degron read counts", "setting": "[2]", "value": -0.503},
      {"measurement": "log2 fold change of degron read counts", "setting": "[3]", "value": -0.957},
      {"measurement": "log2 fold change of degron read counts", "setting": "compound: thalidomide", "value": -1.04}
    ]},
    {"sequence": "B5", "values": [
      {"measurement": "log2 fold change of degron read counts", "setting": "[1]", "value": 2.39},
      {"measurement": "log2 fold change of degron read counts", "setting": "[2]", "value": 3.11},
      {"measurement": "log2 fold change of degron read counts", "setting": "[3]", "value": 2.52},
      {"measurement": "log2 fold change of degron read counts", "setting": "compound: thalidomide", "value": 3.33}
    ]},
    {"sequence": "B6", "values": [
      {"measurement": "log2 fold change of degron read counts", "setting": "[1]", "value": 3.66},
      {"measurement": "log2 fold change of degron read counts", "setting": "[2]", "value": 3.79},
      {"measurement": "log2 fold change of degron read counts", "setting": "[3]", "value": 3.08},
      {"measurement": "log2 fold change of degron read counts", "setting": "compound: thalidomide", "value": 1.89}
    ]},
    {"sequence": "B7", "values": [
      {"measurement": "log2 fold change of degron read counts", "setting": "[1]", "value": 2.41},
      {"measurement": "log2 fold change of degron read counts", "setting": "[2]", "value": 1.96},
      {"measurement": "log2 fold change of degron read counts", "setting": "[3]", "value": 1.77},
      {"measurement": "log2 fold change of degron read counts", "setting": "compound: thalidomide", "value": 3.58}
    ]},
    {"sequence": "B8", "values": [
      {"measurement": "log2 fold change of degron read counts", "setting": "[1]", "value": 2.75},
      {"measurement": "log2 fold change of degron read counts", "setting": "[2]", "value": 2.53},
      {"measurement": "log2 fold change of degron read counts", "setting": "[3]", "value": 1.7},
      {"measurement": "log2 fold change of degron read counts", "setting": "compound: thalidomide", "value": 1.8}
    ]},
    {"sequence": "B9", "values": [
      {"measurement": "log2 fold change of degron read counts", "setting": "[1]", "value": 1.68},
      {"measurement": "log2 fold change of degron read counts", "setting": "[2]", "value": -0.0296},
      {"measurement": "log2 fold change of degron read counts", "setting": "[3]", "value": 1.49},
      {"measurement": "log2 fold change of degron read counts", "setting": "compound: thalidomide", "value": 2.43}
    ]},
    {"sequence": "B10", "values": [
      {"measurement": "log2 fold change of degron read counts", "setting": "[1]", "value": 1.24},
      {"measurement": "log2 fold change of degron read counts", "setting": "[2]", "value": 0.532},
      {"measurement": "log2 fold change of degron read counts", "setting": "[3]", "value": -0.284},
      {"measurement": "log2 fold change of degron read counts", "setting": "compound: thalidomide", "value": -0.251}
    ]},
    {"sequence": "B11", "values": [
      {"measurement": "log2 fold change of degron read counts", "setting": "[1]", "value": 2.23},
      {"measurement": "log2 fold change of degron read counts", "setting": "[2]", "value": 1.56},
      {"measurement": "log2 fold change of degron read counts", "setting": "[3]", "value": 2.62},
      {"measurement": "log2 fold change of degron read counts", "setting": "compound: thalidomide", "value": 2.99}
    ]},
    {"sequence": "B12", "values": [
      {"measurement": "log2 fold change of degron read counts", "setting": "[1]", "value": 3.19},
      {"measurement": "log2 fold change of degron read counts", "setting": "[2]", "value": 3.16},
      {"measurement": "log2 fold change of degron read counts", "setting": "[3]", "value": 2.27},
      {"measurement": "log2 fold change of degron read counts", "setting": "compound: thalidomide", "value": 2.44}
    ]},
    {"sequence": "B13", "values": [
      {"measurement": "log2 fold change of degron read counts", "setting": "[1]", "value": 1.58},
      {"measurement": "log2 fold change of degron read counts", "setting": "[2]", "value": -0.0234},
      {"measurement": "log2 fold change of degron read counts", "setting": "[3]", "value": -0.0305},
      {"measurement": "log2 fold change of degron read counts", "setting": "compound: thalidomide", "value": 0.742}
    ]},
    {"sequence": "B14", "values": [
      {"measurement": "log2 fold change of degron read counts", "setting": "[1]", "value": 0.356},
      {"measurement": "log2 fold change of degron read counts", "setting": "[2]", "value": -1.04},
      {"measurement": "log2 fold change of degron read counts", "setting": "[3]", "value": -1.04},
      {"measurement": "log2 fold change of degron read counts", "setting": "compound: thalidomide", "value": -0.00753}
    ]},
    {"sequence": "B15", "values": [
      {"measurement": "log2 fold change of degron read counts", "setting": "[1]", "value": 3.41},
      {"measurement": "log2 fold change of degron read counts", "setting": "[2]", "value": 2.96},
      {"measurement": "log2 fold change of degron read counts", "setting": "[3]", "value": 0.73},
      {"measurement": "log2 fold change of degron read counts", "setting": "compound: thalidomide", "value": 1.55}
    ]},
    {"sequence": "B16", "values": [
      {"measurement": "log2 fold change of degron read counts", "setting": "[1]", "value": 0.457},
      {"measurement": "log2 fold change of degron read counts", "setting": "[2]", "value": -1.92},
      {"measurement": "log2 fold change of degron read counts", "setting": "[3]", "value": 1.25},
      {"measurement": "log2 fold change of degron read counts", "setting": "compound: thalidomide", "value": 2.46}
    ]},
    {"sequence": "B17", "values": [
      {"measurement": "log2 fold change of degron read counts", "setting": "[1]", "value": -0.48},
      {"measurement": "log2 fold change of degron read counts", "setting": "[2]", "value": -1.68},
      {"measurement": "log2 fold change of degron read counts", "setting": "[3]", "value": 0.21},
      {"measurement": "log2 fold change of degron read counts", "setting": "compound: thalidomide", "value": -0.568}
    ]},
    {"sequence": "B18", "values": [
      {"measurement": "log2 fold change of degron read counts", "setting": "[1]", "value": -2.42},
      {"measurement": "log2 fold change of degron read counts", "setting": "[2]", "value": -2.23},
      {"measurement": "log2 fold change of degron read counts", "setting": "[3]", "value": -3.36},
      {"measurement": "log2 fold change of degron read counts", "setting": "compound: thalidomide", "value": -2.15}
    ]}
  ]
}
